SMILES strings stand for the structures. Compounds without any hit were thinned out: in the full panel of roughly 79,000, 15% have a hit. Activity calls are given as the source filed them. Cut-off read from the data, not from the text of the source: active = growth inhibition above about 70%; inactive = the rest.

For 39 molecules, growth inhibition results are on record in PubChem BioAssay (NCI).

One assay can be described thus: NCI Yeast Anticancer Drug Screen. Data for the bub3 strain (AID 167). The settings on record: S. cerevisiae bub3 mutant strain, at 50.0 µM, stronger effect = higher value. An outline of the steps: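 Readout: yeast growth inhibition, expressed relative to vehicle-only wells. The test organism is a mutant strain from a panel with lesions in DNA repair or checkpoint genes.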
For `CN(C)CCC(=O)c1ccc(O)cc1`, the growth inhibition is -14.8% (inactive).
Still for that read-out and setting: the result for `Cc1ccncc1C(N)=O` reads -11% (inactive).
Turning to `N#Cc1c(N)sc(=S)c2c1CCCC2`, the growth inhibition is -2.05% (inactive).
Still for that read-out and setting: the same measure for `Nc1nc(N)c(N=Nc2ccc(C(=O)O)cc2)c(N)n1`: 19% (inactive); for `NC(C(=O)O)C(O)c1ccco1` (stereo not drawn): 3.75% (inactive).
`COc1ccc(Oc2c(I)cc(CC(NC(C)=O)C(=O)O)cc2I)cc1` (stereo not drawn): the growth inhibition was 37.4% (inactive).
As to `O=[N+]([O-])c1cccc(C(F)(F)F)c1`, the growth inhibition is 34.3% (inactive).
On the same count and under the same terms, the same measure for `COc1ccc2c(c1)CCc1c-2n[nH]c1-c1[nH]nc2c1CCc1cc(OC)ccc1-2`: -16.1% (inactive).
As to `O=C1c2ccccc2C(=O)N1OCc1ccccc1`, the growth inhibition is -20% (inactive).
The same measure, in the same setting: the same measure for `CCOC(=O)c1[nH]c(C)c(C(C)=O)c1C`: -27% (inactive).
Still for that read-out and setting: the result for `O=C(O)c1ccnc(Br)c1` reads -27.3% (inactive); that for `COc1ccc(-c2cc3c(nn2)-c2ccccc2C3=O)cc1`, -19.1% (inactive); that for `CC(=O)OC1CC2C(C)(C)OC3CC(=O)OCC32C2CCC3(C)C(=CCC3c3ccoc3)C12C` (stereo not drawn), -10.3% (inactive).
The same measure, in the same setting: the same measure for `CC(=O)Nc1ccc(NC(C)=O)c2c1C(=O)c1ccccc1C2=O`: -19.3% (inactive).
As for `CCOc1ccccc1/C=N/Nc1nc2ccccc2o1`, the growth inhibition is 6.85% (inactive).
Same read-out and setting: the result for `CCOC(=O)c1ccc(Nc2sc(C(=O)c3cccc([N+](=O)[O-])c3)c(N)c2C#N)cc1` reads 2.8% (inactive); that for `CC(=O)OCCO`, -41.8% (inactive); that for `O=C(/C=C/C(=O)c1ccccc1)c1ccccc1`, 36% (inactive).
As to `C=CCNC(=O)c1ccc(OC)cc1`, the growth inhibition was -4.5% (inactive).
As for `CC(=O)c1cc2c(cc1F)C(C)(C)CCC2(C)C`, the growth inhibition is -20.1% (inactive).
Take `CCc1nc(N)nc(N)c1-c1ccc(Cl)cc1`: the growth inhibition was -14% (inactive).
Turning to `CCCC[P+](c1ccccc1)(c1ccccc1)c1ccccc1`, the growth inhibition is 33.1% (inactive).
`COC1=CC(=O)c2nc(Cl)ccc2C1=O`: the growth inhibition was 11.8% (inactive).
As for `COCCCC/C(=N\OCCN)c1ccc(C(F)(F)F)cc1`, the growth inhibition is -0.35% (inactive).
On the same count and under the same terms, the result for `CCS(=O)(=O)CCCl` reads 0.95% (inactive); that for `Nc1nc2c(c(-c3nc(N)nc4c3CCc3ccccc3-4)n1)CCc1ccccc1-2`, -20.5% (inactive).
Same read-out and setting: the result for `C[N+](C)(C)C(=O)c1ccccc1` reads -1.15% (inactive); that for `CCCCC(=O)c1ccc(OC)cc1`, -8.3% (inactive).
Turning to `COc1cc(C(=O)NC(=S)Nc2ccc3ccccc3c2)cc(OC)c1OC`, the growth inhibition is -3.4% (inactive).
In the case of `CCC/C=C(/C(C)=O)C(=O)OCC`, the growth inhibition is -19.8% (inactive).
Take `CCOC(=O)c1cc2cccc(OC)c2oc1=O`: the growth inhibition is 12.8% (inactive).
With `O=C(Nc1cccc(NC(=O)Nc2cc(C(F)(F)F)ccc2Cl)c1)Nc1cc(C(F)(F)F)ccc1Cl`, the growth inhibition is 14.9% (inactive).
Still for that read-out and setting: the result for `C=C1CC/C=C(\C)C(=O)C[C@@H]2[C@@H]1CC2(C)C` reads 15.3% (inactive); that for `Cc1cc(C)c(CC(=O)O)c(C)c1`, 4.3% (inactive).
On the same count and under the same terms, the same measure for `CCOc1ccc(/C=C/C(=O)c2ccccc2)cc1`: 22.4% (inactive); for `O=C1C=CC2=C3c4cc(O)c(O)cc4CC3(O)COC2=C1O` (stereo not drawn): -5.7% (inactive).
Same read-out and setting: the same measure for `COc1cc2c3c(n(C)c(=O)c2cc1OC)-c1cc2c(cc1C3=O)OCO2`: -3.6% (inactive); for `O=c1cc(-c2ccccc2)[nH]c(=S)[nH]1`: 9.1% (inactive); for `C=CCc1cc(C(C)=O)cc(OC)c1O`: -34.4% (inactive).

Another assay is described as follows: NCI Yeast Anticancer Drug Screen. Data for the mlh1 rad18 strain (AID 175). The conditions noted are these: S. cerevisiae mlh1 rad18 strain growth inhibition; at 50.0 µM; stronger effect = higher value. An outline of the steps:
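Inhibition values reflect reduced growth of mutant yeast versus vehicle-treated controls following compound exposure; the mutations affect DNA damage repair.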
With `CN(C)CCC(=O)c1ccc(O)cc1`, the growth inhibition is -9.45% (inactive).
Still for that read-out and setting: the result for `Cc1ccncc1C(N)=O` reads 3.3% (inactive); that for `N#Cc1c(N)sc(=S)c2c1CCCC2`, 11.4% (inactive).
For `Nc1nc(N)c(N=Nc2ccc(C(=O)O)cc2)c(N)n1`, the growth inhibition is 22.4% (inactive).
Same read-out and setting: the same measure for `NC(C(=O)O)C(O)c1ccco1` (stereo not drawn): 6.75% (inactive).
On the same count and under the same terms, the result for `COc1ccc(Oc2c(I)cc(CC(NC(C)=O)C(=O)O)cc2I)cc1` (stereo not drawn) reads 49.7% (inactive).
On the same count and under the same terms, the same measure for `O=[N+]([O-])c1cccc(C(F)(F)F)c1`: -9.85% (inactive); for `COc1ccc2c(c1)CCc1c-2n[nH]c1-c1[nH]nc2c1CCc1cc(OC)ccc1-2`: -5% (inactive).
Turning to `O=C1c2ccccc2C(=O)N1OCc1ccccc1`, the growth inhibition is -32.7% (inactive).
The same measure, in the same setting: the result for `CCOC(=O)c1[nH]c(C)c(C(C)=O)c1C` reads -8.15% (inactive).
Still for that read-out and setting: the result for `O=C(O)c1ccnc(Br)c1` reads -14.2% (inactive); that for `COc1ccc(-c2cc3c(nn2)-c2ccccc2C3=O)cc1`, 5.45% (inactive); that for `CC(=O)OC1CC2C(C)(C)OC3CC(=O)OCC32C2CCC3(C)C(=CCC3c3ccoc3)C12C` (stereo not drawn), 1.1% (inactive).
With `CC(=O)Nc1ccc(NC(C)=O)c2c1C(=O)c1ccccc1C2=O`, the growth inhibition was 23.9% (inactive).
Still for that read-out and setting: the same measure for `CCOc1ccccc1/C=N/Nc1nc2ccccc2o1`: 33.6% (inactive); for `CCOC(=O)c1ccc(Nc2sc(C(=O)c3cccc([N+](=O)[O-])c3)c(N)c2C#N)cc1`: 0.55% (inactive).
Still for that read-out and setting: the same measure for `CC(=O)OCCO`: 17.6% (inactive); for `O=C(/C=C/C(=O)c1ccccc1)c1ccccc1`: 51.1% (inactive).
Take `C=CCNC(=O)c1ccc(OC)cc1`: the growth inhibition was 5.7% (inactive).
Turning to `CC(=O)c1cc2c(cc1F)C(C)(C)CCC2(C)C`, the growth inhibition was -18.6% (inactive).
Consider `CCc1nc(N)nc(N)c1-c1ccc(Cl)cc1`, for which the growth inhibition is -21.2% (inactive).
Still for that read-out and setting: the same measure for `CCCC[P+](c1ccccc1)(c1ccccc1)c1ccccc1`: 65.2% (inactive); for `COC1=CC(=O)c2nc(Cl)ccc2C1=O`: 24.6% (inactive); for `COCCCC/C(=N\OCCN)c1ccc(C(F)(F)F)cc1`: 25.3% (inactive).
Same read-out and setting: the result for `CCS(=O)(=O)CCCl` reads 5.85% (inactive); that for `Nc1nc2c(c(-c3nc(N)nc4c3CCc3ccccc3-4)n1)CCc1ccccc1-2`, 2.9% (inactive).
The same measure, in the same setting: the same measure for `C[N+](C)(C)C(=O)c1ccccc1`: 46.6% (inactive); for `CCCCC(=O)c1ccc(OC)cc1`: -6.4% (inactive).
Regarding `COc1cc(C(=O)NC(=S)Nc2ccc3ccccc3c2)cc(OC)c1OC`, the growth inhibition was 13.1% (inactive).
With `CCC/C=C(/C(C)=O)C(=O)OCC`, the growth inhibition is -6.75% (inactive).
`CCOC(=O)c1cc2cccc(OC)c2oc1=O`: the growth inhibition is -0.2% (inactive).
Same read-out and setting: the same measure for `O=C(Nc1cccc(NC(=O)Nc2cc(C(F)(F)F)ccc2Cl)c1)Nc1cc(C(F)(F)F)ccc1Cl`: 11.7% (inactive).
On to `C=C1CC/C=C(\C)C(=O)C[C@@H]2[C@@H]1CC2(C)C`, for which the growth inhibition is -43.1% (inactive).
Consider `Cc1cc(C)c(CC(=O)O)c(C)c1`, for which the growth inhibition was 10.4% (inactive).
Same read-out and setting: the same measure for `CCOc1ccc(/C=C/C(=O)c2ccccc2)cc1`: -19.6% (inactive).
For `O=C1C=CC2=C3c4cc(O)c(O)cc4CC3(O)COC2=C1O` (stereo not drawn), the growth inhibition was -32% (inactive).
For `COc1cc2c3c(n(C)c(=O)c2cc1OC)-c1cc2c(cc1C3=O)OCO2`, the growth inhibition is -16.1% (inactive).
Turning to `O=c1cc(-c2ccccc2)[nH]c(=S)[nH]1`, the growth inhibition was -9.55% (inactive).
Same read-out and setting: the same measure for `C=CCc1cc(C(C)=O)cc(OC)c1O`: -19.4% (inactive).
